Source: PubChem
The list is not random: actives were taken first. Their share in the collection is about 2.4%.
D2 PAM-1 = Beta-Arrestin HTS for Positive Allosteric Modulators of the Human D2 Dopamine Receptor: Potentiators; D(2) dopamine receptor (Homo sapiens), P14416; DiscoveRx D2 beta-arrestin cells, luminescence, 90 min; 100% = 57 uM dopamine signal; potentiation, % (concentration not given with the values); 360,000 compounds, 0.23% hits; in the data active = potentiation above about 50%; inconclusive = mostly about 30% to 49%
Target sequence (P14416 whole entry, looked up): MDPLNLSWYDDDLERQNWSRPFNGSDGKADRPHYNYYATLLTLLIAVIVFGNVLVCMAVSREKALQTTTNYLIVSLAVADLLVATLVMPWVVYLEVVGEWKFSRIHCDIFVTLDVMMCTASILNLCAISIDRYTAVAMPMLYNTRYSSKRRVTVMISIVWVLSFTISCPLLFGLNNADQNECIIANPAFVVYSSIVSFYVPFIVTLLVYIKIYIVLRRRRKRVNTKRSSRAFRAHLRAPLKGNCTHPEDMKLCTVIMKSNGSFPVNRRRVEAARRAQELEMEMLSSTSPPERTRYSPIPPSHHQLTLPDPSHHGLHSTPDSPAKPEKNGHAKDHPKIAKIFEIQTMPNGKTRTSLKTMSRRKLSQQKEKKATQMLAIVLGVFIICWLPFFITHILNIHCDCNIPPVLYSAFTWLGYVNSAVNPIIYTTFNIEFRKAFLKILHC
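PathHunter beta-arrestin assay in DiscoveRx D2 cells. Compounds were added with an EC20 of dopamine (50 nM final) for 90 min at 37 deg C. Luminescence was read 1 h after detection reagent, with 57 uM dopamine as the EC100 control.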
D2 ag-1 = Beta-Arrestin HTS for Positive Allosteric Modulators of the Human D2 Dopamine Receptor: Agonists; 360,000 compounds, 0.084% hits; D(2) dopamine receptor (Homo sapiens), P14416; activation, % (test concentration not listed); DiscoveRx PathHunter D2 beta-arrestin, luminescence, 90 min; 100% = 57 uM dopamine signal; in the data active = activation above about 40%; inconclusive = between about 15% and that limit
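Agonist mode: compounds alone added to overnight-plated D2 PathHunter cells for 90 min at 37 C, with 57 uM final dopamine (EC100) defining full response. Beta-arrestin recruitment detected by chemiluminescent reagent, read after 1 h at ambient temperature.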
D2 ag-2 = HTS Assay for Allosteric Agonists of the Human D2 Dopamine Receptor: Primary Screen for Agonists; activation, % at 2 µM; AID 485358, 2010; HEK293 T-REx D2 cells, calcium flux agonist mode; 340,000 compounds, 0.53% hits;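 active = activation over 3 SD above normal in the single-dose calcium agonist read, cut at about 30% in these data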; note: 0% is about no effect
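Calcium-flux readout, 1 cycle/sec over 180 s following compound pin transfer, in inducible HEK293 Trex D2 cells (force-coupled); dopamine controls included. Positive calcium responses during this window marked compounds as potential agonists.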
D2 antagonist = HTS Assay for Allosteric Antagonists of the Human D2 Dopamine Receptor: Primary Screen for Antagonists | D(2) dopamine receptor (Homo sapiens), P14416 | HEK293 TREx D2 cells, calcium flux, dopamine EC80 | inhibition, % at 10 µM | 340,000 compounds, 2% hits | AID 485344, 2010; in the data active = inhibition above about 30%; inactive = below that, where a call was filed; note: 0% is about no effect
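Overnight-induced (tetracycline, 30 C) HEK293 T-REx cells carrying force-coupled D2 receive a no-wash calcium dye, then compound, then EC80 dopamine at 180 s; signals are read kinetically throughout.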
D2 PAM-2 = HTS Assay for Positive Allosteric Modulators of the Human D2 Dopamine Receptor: Primary Screen for Potentiators. D(2) dopamine receptor (Homo sapiens), P14416. HEK293 T-REx D2, calcium flux, EC20 dopamine potentiation. potentiation, % at 10 µM. 340,000 compounds, 0.34% hits. AID 485347, 2010;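 active = potentiation over 3 SD above the plate norm, cut at about 30% in these data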; note: 0% is about no effect
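Potentiation of an EC20 dopamine calcium response measured kinetically over 180 s, after a preceding 180 s compound-only read flagging agonists. Cells: inducible Hek293 Trex D2 line, 4000/well, cultured overnight at 30 C before dye loading.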
An asterisk follows results filed as active; ? = inconclusive; . = no result given; ! = not active in a repeat.

SMILES	D2 PAM-1	D2 ag-1	D2 ag-2	D2 antagonist	D2 PAM-2
CCN(C(=O)COC(=O)c1cc(=O)[nH]c2ccccc12)c1c(N)n(Cc2ccccc2)c(=O)[nH]c1=O	-4	-4	.	.	.
O=C(CN1CCN(c2ccccc2)CC1)N1CCc2[nH]c3ccccc3c2C1	-26	2	36*	11	-18
Nc1ccn([C@H]2CC[C@@H](CO)O2)c(=O)n1	-3	-2	0	37*!	5
O=C(C1CCN(S(=O)(=O)N2CCOCC2)CC1)N1CCc2ccccc21	-14	-5	-1	36*	0
C=CCNC(=S)N1CCN(CCN=CC2=C(O)CC(c3ccc(Cl)cc3)CC2=O)CC1 (stereo unspecified)	7	2	1	-18	23
CCNc1ccc2noc3c2c1C(=O)c1ccccc1-3	70*	11	.	.	.
CC(=O)Nc1ccc(S(=O)(=O)Nc2ccccc2C(=O)N2CCCCC2)cc1	-9	-4	-1	3	31*
O=C(O)c1cccc(-c2ccc(/C=N/Nc3ccc([N+](=O)[O-])cc3)o2)c1	-9	-5	36*	3	-2
COc1ccc(CN(C)C(=O)CNC(=O)c2cccs2)c(OC)c1	0	8	0	-1	-2
Cc1ccc2oc3c(c(=O)c2c1)C(c1cccc(O)c1)N(Cc1ccccc1Cl)C3=O (stereo unspecified)	.	.	0	.	9
CC1(c2ccc(OC(F)F)cc2)NC(=O)N(CC(=O)Nc2ccc(F)cc2)C1=O (stereo unspecified)	0	-1	19	-4	7
O=C(COc1ccc(Br)cc1)N1CCN(c2ccccc2)CC1	15	-1	0	23	-15
COc1cccc(C(=O)NC(=S)Nc2ccc(N3CCCC3)cc2)c1	-8	0	0	57*	-5
Cn1c(C(=O)N2CCN(Cc3ccc4c(c3)OCO4)CC2)cc2sccc21	-19	-2	0	100*	-22
Cc1ccc(CNc2nc3cc(-c4ccccc4)sc3c(=O)n2C)c(C)c1	-4	53*	.	.	.
O=C(CCC1CCCCC1)NCCN1C2=NC[C@@H](Cc3ccccc3)N2C[C@H]1Cc1ccc(O)cc1	-31	-4	0	51*	-24
CCc1c(O)nc(SCC(=O)N(CC)CC)[nH]c1=O	3	-2	-1	34*	0
CC(CNC(=O)c1cc2cc(S(=O)(=O)N3CCCCC3)ccc2n1C)c1ccccc1 (stereo unspecified)	.	.	0	.	.
COc1ccccc1NC(=O)CNC(c1ccccc1)c1ccccc1	-6	-3	-1	36*	.
O=C(Cn1c(=S)[nH]c2ccccc2c1=O)N1CCN(c2ccccc2)CC1	-3	-4	3	31*	3
Cc1ccc(-c2nnn(CC(=O)NCCc3ccc4c(c3)OCO4)n2)cc1	-2	-1	2	31*	-1
Cc1ccc(N2CC(C(=O)N(C)CC(=O)Nc3ccc(Cl)c(C(F)(F)F)c3)CC2=O)cc1 (stereo unspecified)	-17	-2	0	1	-5
COc1ccc(CCNC(=O)C(=O)NCC(c2cccnc2)N2CCN(c3ccccc3)CC2)cc1 (stereo unspecified)	.	.	0	.	2
CCOc1ccccc1C(=O)N1CCC(c2nc3ccccc3o2)CC1	.	.	2	.	-6
O=C(NCc1ccc(F)cc1)c1cc2ccccc2o1	-1	1	-2	-9	52*
SMILES	D2 PAM-1	D2 ag-1	D2 ag-2	D2 antagonist	D2 PAM-2
Cc1ccc(NCCCn2cnc3c(OCc4ccccc4)ncnc32)cc1C	.	-1	.	.	.
O=C(Cc1ccccc1)NN1C(=O)/C(=C/c2ccccc2C(=O)O)SC1=S	-4	-4	-1	31*	-2
O=C(O)/C(=C\c1cccs1)Sc1nnc(-c2ccc(F)cc2)o1	-3	-2	1	35*	1
CCc1sc(C(=O)Nc2cc(Cl)ccc2N2CCCCC2)cc1C	-2	-1	-1	6	-1
O=C(Nc1cccnc1N1CCOCC1)c1cc2ccccc2oc1=O	13	2	2	-10	-4
CCCOc1ccc(N)cc1N	66*	15	1	-13	13
CCCCN(C)S(=O)(=O)c1ccc(NC2=NS(=O)(=O)c3ccccc32)cc1	.	.	0	.	-3
N#C/C(=C\c1coc2ccc(O)cc2c1=O)C(=O)Nc1nc2ccccc2s1	0	8	59*	-8	-1
Cc1cc(C)c(S(=O)(=O)N/N=C/c2ccc3c(c2)OCO3)c(C)c1	-22	3	9	74*	-21
Cn1c(=NC(=O)c2ccc(S(=O)(=O)N3CCCC3)cc2)sc2cc(F)ccc21	.	.	0	.	7
CCN(CC)C(=O)c1csc([C@@H]2O[C@H](CO)[C@H](O)[C@H](O)[C@H]2O)n1	0	-3	.	.	.
CCCCC(=O)Nc1cc(C)c(O)c(-c2nc3ncccc3o2)c1	.	.	-1	.	-1
Cc1cc(NC(=O)C(C)SCC(=O)OC(C)C(=O)Nc2ccccc2C)no1 (stereo unspecified)	-1	-3	1	14	-13
N=c1c(S(=O)(=O)c2ccccc2)cc2c(=O)n3ccccc3nc2n1Cc1cccnc1	-67	-5	0	44*	-8
O=C(CSc1ccccc1)Nc1ccc2c(c1)OCCO2	-6	-1	1	8	-6
OCCN1CCN(CCCN2c3ccccc3Sc3ccc(C(F)(F)F)cc32)CC1	.	.	.	60*	.
CC(=O)c1ccc(OCC(O)CN2CCN(S(=O)(=O)c3c(C)cc(C)cc3C)CC2)cc1 (stereo unspecified)	-6	1	1	0	2
CC(SCc1cc(=O)n2c([nH]c3ccccc32)c1C#N)C(=O)O (stereo unspecified)	-8	0	1	2	-3
C=CCOC(=O)C1=C(C)OC(N)=C(C#N)C1c1c(C)nn(-c2ccccc2)c1Cl (stereo unspecified)	-14	0	0	44*	-10
c1ccc(-c2cc3n(c2)CCc2ccccc2-3)cc1	5	1	1	33*	-4
NC(=O)CN1CCN(c2ccccc2F)CC1	-21	0	1	26	-8
CCOC(=O)c1c(O)cc(C)cc1Nc1ccccc1	-4	-1	2	32*	4
CCC1(C)N=C(N)Nc2nc3cc(C)c(C)cc3n21 (stereo unspecified)	-26	0	-1	35*	-10
COc1ccccc1N1CCN(Cc2cccc(OC)c2OC)CC1	-45	-2	-1	71*	-14
CC1CC(C)CN(CCCNC(=O)c2ccc3c(c2)NC(=O)CS3)C1 (stereo unspecified)	-30	-1	0	48*	-8
O=S(=O)(c1ccc(Cl)cc1)N(CCCN1CCOCC1)Cc1cccs1	-18	3	0	43*	-24
